# Results taken from PubChem BioAssay (NCI).
# The panel holds about 79,000 compounds, 15% with a hit somewhere; the sample as a whole holds those more often. Values without a mark were called inactive. Active and inactive are the calls of the source. No stated cut-off is given here; in the data, active means growth inhibition above about 70%; inactive means the rest.
# Test: NCI Yeast Anticancer Drug Screen. Data for the bub3 strain (AID 167)
# Settings: S. cerevisiae bub3 mutant strain, at 50.0 µM, active compounds read high
# Method in brief: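 Screening used yeast with an engineered genetic alteration affecting cell cycle control. Compound-exposed cultures were compared with vehicle cultures, and reduced growth was taken as inhibition.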
row,SMILES,growth inhibition
1,Cc1cc2nc3c(=O)[nH]c(=O)nc-3n(CCOC(=O)CCC(=O)O)c2cc1C,3.1%
2,O=c1c(Cl)cc(Cl)cn1S(=O)(=O)c1ccc([N+](=O)[O-])cc1,97.7% (active)
3,COC(=O)C(=O)C1(C)CCc2c(ccc3ccc(OC)cc23)C1=O (stereo unspecified),19.9%
4,COc1ccc(C(=O)/C=C/c2ccncc2)cc1OC,32.5%
5,CC(C)CCCC(C)C1CCC2C3CCC4CC(O)C5(CC4(C)C3CCC12C)SCCS5 (stereo unspecified),-6.35%
6,O=C(Oc1ccn(C2OC(CO)C(O)C2O)c(=O)c1)C12CC3CC(CC(C3)C1)C2 (stereo unspecified),0.95%

# Test: NCI Yeast Anticancer Drug Screen. Data for the mlh1 rad18 strain (AID 175)
# Settings: S. cerevisiae mlh1 rad18 strain growth inhibition; at 50.0 µM; active compounds read high
# Method in brief: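 Cells of a genetically altered yeast strain, deficient in DNA damage repair, were treated with compound. Their growth was then compared with that of vehicle-treated cultures to give inhibition.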
row,SMILES,growth inhibition
1,O=C1C(CN2CCCCC2)CCC1CN1CCCCC1 (stereo unspecified),51.5%
2,CC1CC[N-]CC1.CC1CC[N-]CC1.[Cl][Pt+2][Cl],5.8%
3,COc1cc2c(c(OC)c1OC)-c1ccc(OC)c(=O)cc1C(NC(=O)CCCCCNc1ccc(N=[N+]=[N-])cc1[N+](=O)[O-])CC2 (stereo unspecified),84.3% (active)
4,C(=N\NC1=NCCCN1)/c1ccc2ccccc2c1,1.15%
5,C[n+]1c(/C=C\c2ccc(O)cc2)cc(C(N)=O)c2ccccc21,7.7%
6,Cc1ncc(CN2CSC(CCO)C2C)c(N)n1 (stereo unspecified),43.1%
7,Nc1cc(Cl)c(N)c(Cl)c1,-0.9%
8,N#Cc1cccc(-c2ccc(-c3ccccc3)o2)c1,20.4%
9,CC1CN=C(N(C(=O)Nc2ccc(Cl)c(Cl)c2)c2ccccc2)S1 (stereo unspecified),-3.3%
10,OCC1CC1c1ccccc1 (stereo unspecified),5.55%
